Laboratory results from PubChem BioAssay (Tox21).
Inconclusive results are not listed. Active and inactive are the calls of the source. Unless noted, calls come from the whole dose curve; as a rule, active = well fitted curve in the direction sought with a large enough effect in the repeat runs; inconclusive = weak or mixed curves; inactive = no such curve, though single readings can be large; an effect the other way counts as inactive or inconclusive.

Assays:
[1] = qHTS assay to identify small molecule antagonists of the thyroid receptor (TR) signaling pathway - cell viability counter screen (AID 743064); note: nearly all actives have a fitted effect of over 50% in size; note: potency is the fitted concentration of half-maximal effect
In short: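 In rat pituitary GH3.TRE-Luc reporter cells co-exposed to compound and 1 nM T3 for 23.5 h, cytotoxicity was assessed with CellTiter-Fluor in the same wells, read by fluorescence.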

[2] = qHTS assay to identify small molecule antagonists of the thyroid receptor (TR) signaling pathway (AID 743065); note: nearly all actives have a fitted effect of over 55% in size; note: potency is the fitted concentration of half-maximal effect
In short: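 GH3.TRE-Luc rat pituitary cells (two TREs driving luciferase) were dosed with compound, then stimulated with 1 nM T3 (final) for 23.5 h at 37 C. ONE-Glo luminescence was the read-out, with CellTiter-Fluor fluorescence as the cytotoxicity counter-screen.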

[3] = system: thyroid hormone receptor (rat, GH3 cells); experiment: qHTS assay to identify small molecule agonists of the thyroid receptor (TR) signaling pathway (AID 743066; calls by dose curve)
[4] = qHTS assay to identify small molecule antagonists of the estrogen receptor alpha (ER-alpha) signaling pathway - cell viability counter screen (AID 743074; calls by dose curve; note: nearly all actives have a fitted effect of over 45% in size)
[5] = target: Estrogen receptor (Homo sapiens) (UniProt P03372); experiment: qHTS assay to identify small molecule agonists of the estrogen receptor alpha (ER-alpha) signaling pathway (AID 743075; calls by dose curve)
Sequence of Estrogen receptor (Homo sapiens) (P03372 whole entry, looked up): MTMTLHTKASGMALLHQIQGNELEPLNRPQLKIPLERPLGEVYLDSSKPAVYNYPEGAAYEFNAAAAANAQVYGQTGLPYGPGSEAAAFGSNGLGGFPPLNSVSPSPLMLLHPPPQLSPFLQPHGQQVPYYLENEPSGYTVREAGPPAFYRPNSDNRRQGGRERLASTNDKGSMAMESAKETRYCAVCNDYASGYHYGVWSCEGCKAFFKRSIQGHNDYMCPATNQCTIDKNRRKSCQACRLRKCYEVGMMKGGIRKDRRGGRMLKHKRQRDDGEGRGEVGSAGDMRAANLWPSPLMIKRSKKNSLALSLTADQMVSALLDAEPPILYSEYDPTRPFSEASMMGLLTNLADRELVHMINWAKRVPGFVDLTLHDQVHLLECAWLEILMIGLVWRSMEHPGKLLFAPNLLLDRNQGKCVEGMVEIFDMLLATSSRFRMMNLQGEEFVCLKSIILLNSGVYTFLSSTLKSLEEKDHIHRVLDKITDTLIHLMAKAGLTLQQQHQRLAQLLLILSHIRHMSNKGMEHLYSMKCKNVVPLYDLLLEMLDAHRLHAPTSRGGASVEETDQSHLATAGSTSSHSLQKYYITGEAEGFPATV

[6] = target: Estrogen receptor (Homo sapiens) (UniProt P03372); experiment: qHTS assay to identify small molecule agonists of the estrogen receptor alpha (ER-alpha) signaling pathway using the BG1 cell line (AID 743079); conditions: BG1Luc4E2 cells, ERE-luciferase agonist, 22 h; activation: at 70.3 µM (top of the series); note: nearly all actives have a fitted effect of over 20% in size; note: potency is the fitted concentration of half-maximal effect
[7] = qHTS assay to identify small molecule antagonists of the estrogen receptor alpha (ER-alpha) signaling pathway using the BG1 cell line (AID 743080; calls by dose curve;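 note: BG1 cells stimulated with 17beta-estradiol alongside compound; nearly all actives have a fitted effect of over 25% in size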)
In short: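 Quantitative HTS on the Tox21 10K library: BG1 cells with endogenous ER-alpha and ERE-luciferase reporter, 17beta-estradiol stimulation, 21.5 h compound exposure, luminescence endpoint with parallel fluorescence cytotoxicity counter-read.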

[8] = qHTS assay to identify small molecule antagonists of the estrogen receptor alpha (ER-alpha) signaling pathway using the BG1 cell line - cell viability counter screen (AID 743081);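 note: compound given together with 17beta-estradiol as the ER stimulus; nearly all actives have a fitted effect of over 45% in size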
Aromatase (Homo sapiens) = Aromatase (Homo sapiens) (UniProt P11511); experiment: qHTS assay to identify aromatase inhibitors (AID 743083); note: nearly all actives have a fitted effect of over 55% in size
Sequence of Aromatase (Homo sapiens) (P11511 whole entry, looked up): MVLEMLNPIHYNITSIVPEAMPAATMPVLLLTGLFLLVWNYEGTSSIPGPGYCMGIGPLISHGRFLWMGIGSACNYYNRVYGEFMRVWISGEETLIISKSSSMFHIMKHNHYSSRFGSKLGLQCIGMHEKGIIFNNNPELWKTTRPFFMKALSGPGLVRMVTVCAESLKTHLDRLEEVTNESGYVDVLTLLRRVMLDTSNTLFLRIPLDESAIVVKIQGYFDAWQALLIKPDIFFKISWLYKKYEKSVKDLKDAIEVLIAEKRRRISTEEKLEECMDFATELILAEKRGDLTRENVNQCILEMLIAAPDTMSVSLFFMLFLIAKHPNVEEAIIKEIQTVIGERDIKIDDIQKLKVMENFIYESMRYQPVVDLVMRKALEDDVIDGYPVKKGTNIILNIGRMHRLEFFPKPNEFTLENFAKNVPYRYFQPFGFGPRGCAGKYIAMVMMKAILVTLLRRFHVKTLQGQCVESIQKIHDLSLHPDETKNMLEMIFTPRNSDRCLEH

[9] = qHTS assay to identify aromatase inhibitors - cell viability counter screen (AID 743084);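 note: cells stimulated with testosterone during compound exposure; nearly all actives have a fitted effect of over 55% in size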
[10] = target: Aryl hydrocarbon receptor (Homo sapiens) (UniProt P35869); experiment: qHTS assay to identify small molecule that activate the aryl hydrocarbon receptor (AhR) signaling pathway (AID 743085); note: nearly all actives have a fitted effect of over 15% in size; note: potency is the fitted concentration of half-maximal effect;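 for activation: HG2L7.5c1 human HepG2 liver cells with stably integrated DRE-driven firefly reporter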
Sequence of Aryl hydrocarbon receptor (Homo sapiens) (P35869 whole entry, looked up): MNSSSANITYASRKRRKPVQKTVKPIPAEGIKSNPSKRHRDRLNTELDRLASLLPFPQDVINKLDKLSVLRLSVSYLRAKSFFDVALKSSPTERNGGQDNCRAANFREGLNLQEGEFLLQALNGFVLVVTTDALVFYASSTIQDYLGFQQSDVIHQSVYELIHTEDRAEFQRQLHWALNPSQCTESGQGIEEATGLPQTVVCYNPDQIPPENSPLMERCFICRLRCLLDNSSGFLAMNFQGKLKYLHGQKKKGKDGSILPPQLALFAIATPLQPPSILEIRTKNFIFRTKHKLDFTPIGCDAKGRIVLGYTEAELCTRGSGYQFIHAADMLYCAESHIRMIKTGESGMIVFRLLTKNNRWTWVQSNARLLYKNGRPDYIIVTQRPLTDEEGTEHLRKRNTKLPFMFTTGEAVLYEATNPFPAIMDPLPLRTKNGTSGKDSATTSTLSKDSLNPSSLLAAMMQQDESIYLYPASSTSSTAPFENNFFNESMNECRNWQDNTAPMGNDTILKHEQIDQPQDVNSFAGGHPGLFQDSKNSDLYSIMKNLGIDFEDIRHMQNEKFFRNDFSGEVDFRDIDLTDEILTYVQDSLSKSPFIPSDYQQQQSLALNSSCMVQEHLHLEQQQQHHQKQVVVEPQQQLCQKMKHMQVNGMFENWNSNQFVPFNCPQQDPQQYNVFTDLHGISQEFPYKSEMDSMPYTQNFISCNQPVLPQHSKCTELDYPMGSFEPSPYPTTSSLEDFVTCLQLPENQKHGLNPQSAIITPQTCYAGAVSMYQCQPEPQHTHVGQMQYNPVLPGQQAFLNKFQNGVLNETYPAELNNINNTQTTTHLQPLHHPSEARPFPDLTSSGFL
In short: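 AhR agonist activity is inferred from enhanced light output of a DRE-controlled firefly luciferase reporter in HepG2 cells, measured with ONE-Glo following 24 h treatment at 37C.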

[11] = qHTS assay to identify small molecule that activate the aryl hydrocarbon receptor (AhR) signaling pathway - cell viability counter screen (AID 743086);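 note: HepG2 liver cells carrying the AhR DRE luciferase reporter; nearly all actives have a fitted effect of over 45% in size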
In short: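 HepG2-AhR-luc (HG2L7.5c1) cells, 4000/well, treated 24 h at 37 C with compound; viability measured as CellTiter-Fluor fluorescence after 30 min in the same wells as the luciferase read.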

[12] = target: Peroxisome proliferator-activated receptor gamma (Homo sapiens) (UniProt P37231); experiment: qHTS assay to identify small molecule agonists of the peroxisome proliferator-activated receptor gamma (PPARg) signaling pathway (AID 743094; active = well fitted activation curve with a large enough effect in the signal ratio in the repeat runs, not every such curve was filed as active; the % refers to the signal ratio)
Sequence of Peroxisome proliferator-activated receptor gamma (Homo sapiens) (P37231 whole entry, looked up): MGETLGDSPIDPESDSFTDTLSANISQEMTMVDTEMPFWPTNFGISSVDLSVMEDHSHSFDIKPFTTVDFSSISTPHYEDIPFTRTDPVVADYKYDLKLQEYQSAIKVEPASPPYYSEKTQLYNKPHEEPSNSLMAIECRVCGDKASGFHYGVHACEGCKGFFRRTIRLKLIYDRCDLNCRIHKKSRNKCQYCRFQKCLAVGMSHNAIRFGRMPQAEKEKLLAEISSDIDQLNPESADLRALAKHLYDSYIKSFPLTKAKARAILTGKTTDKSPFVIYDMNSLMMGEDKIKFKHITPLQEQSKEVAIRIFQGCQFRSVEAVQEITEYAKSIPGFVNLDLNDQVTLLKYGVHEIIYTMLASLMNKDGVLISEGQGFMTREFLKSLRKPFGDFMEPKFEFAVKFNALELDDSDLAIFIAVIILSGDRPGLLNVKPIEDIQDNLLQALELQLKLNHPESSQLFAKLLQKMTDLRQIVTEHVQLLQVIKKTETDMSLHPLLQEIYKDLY
In short: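 Cells from the PPARg UAS-bla HEK293H line are plated and incubated 5 h at 37C. Compounds in DMSO are pinned in and left 17 h at 37C. LiveBLAzer B/G substrate is then added for 1 h at room temperature before fluorescence is measured.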

[13] = qHTS assay to identify small molecule phospholipidosis (PLD) inducers (AID 1259344; active = well fitted curve in the direction sought with a large enough effect; an effect the other way counts as inactive or inconclusive)
In short: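 Image-based: LipidTOX Red pit count/intensity per well and per cell; HepG2, 24 h compound at 37 C, PFA fixation, Hoechst counterstain.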

[14] = target: Estrogen receptor (Homo sapiens) (UniProt P03372); experiment: qHTS assay to identify small molecule antagonists of the estrogen receptor alpha (ER-alpha) signaling pathway (AID 743069; active = well fitted curve in the direction sought with a large enough effect in the signal ratio in the repeat runs, not every such curve was filed as active; the % refers to the signal ratio)
In short: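 In this cell-based reporter format, GripTite HEK293 cells harbouring ER-alpha-UAS-bla were grown overnight with 2% charcoal-stripped FBS, dosed with DMSO-dissolved compounds, then challenged with 17beta-estradiol. After 18 hr at 37C, beta-lactamase activity was detected by FRET fluorescence.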
% is set by controls: 0 for no effect and ±100 for the full control effect.

Cc1c(O)cc2c(c1C)O[C@](C)(CCC[C@H](C)CCC[C@H](C)CCCC(C)C)CC2
inactive: Potency [1] | Potency [2] | Potency [3] | Potency [4] | Potency [5] | Potency [6] | Potency [7] | Potency [8] | Potency (Aromatase (Homo sapiens)) | Potency [9] | Potency [10] | Potency [11] | Potency [12] | Potency [13]

COc1cc(S(C)=O)ccc1-c1nc2ncccc2[nH]1 (centres undefined)
active: Potency [10] 2.11 µM
inactive: Potency [1] | Potency [2] | Potency [3] | Potency [14] | Potency [5] | Potency [6] | Potency [7] | Potency [8] | Potency (Aromatase (Homo sapiens)) | Potency [9] | Potency [11] | Potency [12] | Potency [13]

CC(C)(C)CC(=O)OCC(=O)[C@@]12OC(C)(C)O[C@@H]1C[C@H]1[C@@H]3CCC4=CC(=O)C=C[C@]4(C)[C@@]3(F)[C@@H](O)C[C@@]12C
inactive: Potency [1] | Potency [2] | Potency [3] | Potency [4] | Potency [6] | Potency (Aromatase (Homo sapiens)) | Potency [9] | Potency [10] | Potency [11] | Potency [12] | Potency [13]

CCCN(CC)C(CC)C(=O)Nc1c(C)cccc1C (centres undefined)
inactive: Potency [1] | Potency [2] | Potency [3] | Potency [4] | Potency [5] | Potency [6] | Potency [7] | Potency (Aromatase (Homo sapiens)) | Potency [9] | Potency [10] | Potency [11] | Potency [12] | Potency [13]

O=P(O)(O)OC(Cn1cncn1)(Cn1cncn1)c1ccc(F)cc1F
inactive: Potency [1] | Potency [2] | Potency [3] | Potency [14] | Potency [4] | Potency [5] | Potency [6] | Potency [7] | Potency (Aromatase (Homo sapiens)) | Potency [9] | Potency [10] | Potency [11] | Potency [12] | Potency [13]

c1ccc2c(CCC3CCNCC3)c[nH]c2c1
active: Potency [1] 18.8 µM | Potency [2] 21.1 µM
inactive: Potency [3] | Potency [14] | Potency [5] | Potency [6] | Potency [7] | Potency [8] | Potency (Aromatase (Homo sapiens)) | Potency [9] | Potency [12] | Potency [13]

CC(=O)N[C@@H](CC(=O)N[C@@H](CCC(=O)O)C(=O)O)C(=O)O
inactive: Potency [1] | Potency [2] | Potency [3] | Potency [4] | Potency [5] | Potency [6] | Potency [7] | Potency [8] | Potency (Aromatase (Homo sapiens)) | Potency [9] | Potency [10] | Potency [11] | Potency [12] | Potency [13]

C[C@]12C=CC(=O)C=C1CC[C@@H]1[C@@H]2[C@@H](O)C[C@@]2(C)[C@H]1CC[C@]2(O)C(=O)COC(=O)CCC(=O)O
inactive: Potency [1] | Potency [2] | Potency [3] | Potency [4] | Potency [5] | Potency (Aromatase (Homo sapiens)) | Potency [9] | Potency [11] | Potency [12] | Potency [13]

CCC(C)C(C(=O)OCC[N+](C)(CC)CC)c1ccccc1 (centres undefined)
inactive: Potency [1] | Potency [2] | Potency [3] | Potency [4] | Potency [8] | Potency (Aromatase (Homo sapiens)) | Potency [9] | Potency [10] | Potency [11] | Potency [13]

Cn1nnnc1SCC1=C(C(=O)O)N2C(=O)[C@@H](NC(=O)[C@H](OC=O)c3ccccc3)[C@H]2SC1
inactive: Potency [1] | Potency [2] | Potency [3] | Potency [14] | Potency [4] | Potency [5] | Potency [6] | Potency [8] | Potency (Aromatase (Homo sapiens)) | Potency [9] | Potency [10] | Potency [11] | Potency [12] | Potency [13]

NCCCNCCCCNC(=O)C(O)NC(=O)CCCCCCN=C(N)N (centres undefined)
inactive: Potency [1] | Potency [2] | Potency [3] | Potency [14] | Potency [4] | Potency [5] | Potency [6] | Potency [7] | Potency (Aromatase (Homo sapiens)) | Potency [9] | Potency [10] | Potency [11] | Potency [12] | PLD induction [13] -1.69% [at 7.66 µM]

O=C[C@H](O)[C@@H](O)[C@H](O[C@H]1O[C@H](CO)[C@@H](O[C@H]2O[C@H](CO)[C@@H](O)[C@H](O)[C@H]2O)[C@H](O)[C@H]1O)[C@H](O)CO
active: Potency [6] 26.6 µM
inactive: Potency [1] | Potency [2] | Potency [3] | Potency [14] | Potency [5] | Potency [7] | Potency [8] | Potency (Aromatase (Homo sapiens)) | Potency [9] | Potency [10] | Potency [11] | Potency [12] | Potency [13]

OC(CN1CCCCC1)c1cc(-c2ccccc2)on1 (centres undefined)
active: Potency [6] 23.7 µM
inactive: Potency [1] | Potency [2] | Potency [3] | Potency [14] | Potency [4] | Potency [5] | Potency [8] | Potency (Aromatase (Homo sapiens)) | Potency [9] | Potency [11] | Potency [12] | Potency [13]

Nc1ccn(C[C@@H](CO)OCP(=O)(O)O)c(=O)n1
inactive: Potency [1] | Potency [2] | Potency [3] | Potency [14] | Potency [4] | Potency [7] | Potency (Aromatase (Homo sapiens)) | Potency [9] | Potency [11] | Potency [12] | PLD induction [13] -2.23% [at 7.66 µM]

CC(=O)OCC(=O)[C@@]1(O)[C@H](C)C[C@H]2[C@@H]3C[C@H](F)C4=CC(=O)C=C[C@]4(C)[C@H]3[C@@H](O)C[C@@]21C
inactive: Potency [1] | Potency [2] | Potency [3] | Potency [4] | Potency [5] | Potency [6] | Potency (Aromatase (Homo sapiens)) | Potency [9] | Potency [11] | Potency [12] | Potency [13]

C[C@H]1C[C@H]2[C@@H]3CCC4=CC(=O)C=C[C@]4(C)[C@@]3(F)[C@@H](O)C[C@]2(C)[C@@]1(O)C(=O)CCl
inactive: Potency [1] | Potency [2] | Potency [3] | Potency [4] | Potency [5] | Potency [6] | Potency (Aromatase (Homo sapiens)) | Potency [12] | Potency [13]
active: Potency [10] 6.68 µM
